# Screening data as filed in PubChem.
# Shown are actives, neighbours in structure and some others; about 2.2% of the full set was active somewhere.
# KLF5 inh = kruppel-like factor 5 inhibition; DLD-1 KLF5 promoter-luciferase reporter, luminescence; inhibition, % at 5 µM; 0.23% of 290,000 active; AID 1700;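 active = inhibition above a per-plate limit of that plate's mean compound inhibition plus 3 SD, cut at about 60% in these data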;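 also: 0% = DMSO wells and 100% = LY294002 at 200 µM; higher means less KLF5 promoter-driven luciferase light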
# Ba/F3 V617F tox = loss of viability in JAK2V617F-driven Ba/F3 cells. Ba/F3 EpoR-JAK2V617F viability, ATP luminescence. inhibition, % at 5.6 µM. 1.1% of 220,000 active;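 active = inhibition above the campaign mean plus 3 SD over all tested compounds, cut at about 24% in these data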;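 also: cytokine-independent growth of Ba/F3 cells driven by EpoR plus mutant JAK2; 0% = DMSO-treated cells and 100% = JAK inhibitor I control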
# BaF3 parental = reduces parental Ba/F3 cell viability, JAK2V617F counter-screen; CellTiter-Glo ATP luminescence; inhibition, % at 5.6 µM; 1.1% of 220,000 active;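 active = inhibition above a per-campaign cutoff, the mean inhibition of all tested compounds plus 3 SD, cut at about 27% in these data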;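 also: 0% = DMSO wells and 100% = JAK Inhibitor I control wells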
# aSyn UTR inh = 5' untranslated region of α-synuclein, MLPCN primary screen | AID 1813 | 0.82% of 300,000 active | alpha-synuclein 5'UTR reporter, inhibitor activity | inhibition, % (tested at 7.5 µM); in the data active = inhibition above about 60%;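 also: H4 neuroglioblastoma cells stably carrying SNCA 5'UTR luciferase fusion; 0% = DMSO wells and 100% = positive control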
# IEC-6 tox = IEC-6 cytotoxicity, counter-screen for KLF5 inhibitors; 0.78% of 290,000 active; luminescence viability; inhibition, % at 5 µM; AID 1825; in the data active = inhibition above about 22%;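 also: 0% = plate median of test compound wells and 100% = cytotoxic reference compound wells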
# APP transl inh = APP translation inhibition; SH-SY5Y APP 5'UTR-luciferase reporter, luminescence; inhibition, % at 2 µM; 0.82% of 190,000 active; AID 1285;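 active = inhibition above a set limit, derived from the sample mean plus 3 SD, cut at about 45% in these data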
# BaF3 parental 2 = parental Ba/F3 viability inhibition for JAK2V617F counter-screen; shares compounds with Ba/F3 V617F tox; CellTiter-Glo luminescence; cells kept alive by added IL-3; inhibition, % at 5.6 µM; 31% of 580 active; AID 1520;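 active = cell growth inhibition above the hit limit set in the earlier mutant JAK2 cell screen, cut at about 27% in these data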;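 also: plate controls were DMSO-treated cells for no effect and JAK Inhibitor I control wells for full effect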
# JAK2V617F confrm = confirmation: loss of viability in JAK2V617F-dependent Ba/F3 cells | shares compounds with Ba/F3 V617F tox | inhibition, % at 5.6 µM | 66% of 580 active | Ba/F3 EpoR-JAK2V617F viability, CellTiter-Glo luminescence;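 active = mean inhibition above the hit cutoff derived in the earlier primary screen, cut at about 25% in these data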;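 also: 0% = DMSO-treated cells and 100% = JAK inhibitor I control wells; higher means lower luminescence from reduced cell ATP and viability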
# Numbers without * were called inactive; / = no result given.
SMILES,KLF5 inh,Ba/F3 V617F tox,BaF3 parental,aSyn UTR inh,IEC-6 tox,APP transl inh,BaF3 parental 2,JAK2V617F confrm
COc1cccc(C(C)NC(=O)c2ccncc2)c1 (centres undefined),4,/,/,-8,9,/,/,/
CCOc1ccc2nc(SCC(=O)NC(=O)C(C)C)sc2c1,-44,51*,15,-26,-1,7,-3,-3
CC(=O)CSc1nnc(C(F)(F)F)n1C,-19,-3,-5,15,-9,/,/,/
CN(Cc1c(F)cccc1Cl)C(=O)CNC(=O)c1sc2ccccc2c1Cl,/,/,/,-66,/,/,/,/
O=C(Cc1ccccc1[N+](=O)[O-])OCc1cccc([N+](=O)[O-])c1,-21,/,/,2,3,/,/,/
CC(=O)c1ccc(Sc2nnnn2-c2ccccc2)c([N+](=O)[O-])c1,6,44*,3,-8,2,-38,2,83*
O=C(O)c1cccc(S(=O)(=O)Nc2ccccc2C(=O)NCCc2ccccc2)c1,-40,/,/,-64,-1,/,/,/
Cc1cc(C)c(C#N)c(SCC(=O)C2CC2)n1,-7,-3,-1,-58,-4,/,/,/
Cc1ccc(C)c(-n2c(=O)c(C#N)cc3c(=O)n4ccccc4nc32)c1,-9,61*,21,5,-2,-3,-2,-5
O=C(c1ccccc1)N1CCC(c2nc(-c3ccc(S(=O)(=O)NCC4CCCO4)cc3)no2)CC1 (centres undefined),-19,3,5,28,2,/,/,/
CCOC(=O)c1ccc(NC(=O)NCc2ccccc2OC)cc1,-11,6,3,28,5,-25,/,/
Cc1nc([N+](=O)[O-])c(Sc2nc3ccccc3[nH]2)n1Cc1ccccc1,-4,4,3,-3,9,13,/,/
COc1ccc(CCCc2nnc(SCC(=O)NN)o2)c(C)c1,17,/,/,-21,-1,/,/,/
O=C1CCNc2ccc(-c3ccccc3)cc21,0,1,2,-42,1,-30,/,/
COc1ccc(N=Nc2n(C)c3ccccc3[n+]2C)cc1,37,26*,22,103*,18,/,35*,22
Cc1ccc(NS(=O)(=O)c2cc3c4c(cccc4c2)C(=O)NC3=O)cc1C,-1,25*,11,32,15,/,45*,77*
O=C(/C(=N/N=C/c1ccc(O)c(O)c1)c1ccccc1)c1ccccc1,-24,49*,10,4,-4,4,9,99*
CCN(CC)S(=O)(=O)c1cccc(C(=O)N[C@H](C(=O)Nc2nc3ccc(F)cc3s2)C(C)C)c1,-5,66*,1,-83,8,-17,-1,13
Cc1cccc(N(Cc2ccccc2)C(=O)CCl)c1,6,57*,4,-21,-3,22,3,98*
COCCCNC(=S)NNC(=O)c1cc(Cl)c(O)c(Cl)c1,-11,-6,-1,4,1,/,/,/
Oc1ccc(-c2nc3ccc4ccccc4c3c3c2CCC3)cc1O,-33,63*,3,-151,1,1,53*,97*
Cc1cccc(CS(=O)(=O)c2nnc([C@H](Cc3ccccc3)NC(=O)OC(C)(C)C)o2)c1,2,44*,1,-12,19,72*,12,82*
Fc1ccc(N2CCN(Cc3ccccn3)CC2)cc1,-11,63*,-1,-24,-2,-4,-5,-7
Cc1nnc(SCC(=O)Nc2cc(Cl)ccc2Cl)n1CC1CCCO1 (centres undefined),2,/,/,8,-6,/,/,/
COc1ccc(OC)c(NC(=O)c2nnn(Cc3ccccc3C)c2N)c1,32,24*,20,40,7,-9,37*,30*
Cc1ccc2nc3c(cc2c1)CN(Cc1ccco1)C(=NCC1CCCO1)S3 (centres undefined),-32,1,6,3,2,18,/,/
CCCCCCCC(=O)N/N=C(\C)c1ccc(O)cc1O,-31,-5,-1,41,2,-1,/,/
Cc1sc2ncnc(NCc3cccs3)c2c1C,-10,34*,21,19,12,-11,43*,64*
Fc1ccc(N2CCN(Cc3cn[nH]c3-c3ccccc3)CC2)cc1,4,2,-1,3,8,/,/,/
Cc1nc(N=C(N)N)nc2ccccc12,-7,34*,20,4,7,-23,29*,51*
